We go through 46 compounds from PubChem BioAssay AID1053133 (Broad Institute, 2014).

Several values for one entry are separate records, joined by “and”; a condition that tells them apart may be missing. Equal entries are not always repeated. The whole screen tested about 89,000 compounds, of which about 10 (0.01%) were called active. Not shown: some 10% with an inconclusive outcome. Cut-off read from the data, not from the text of the source: active = activity change below about -37% (passing the limit was not always enough); inconclusive = no clear call, values can overlap the other calls; tested in A549 cells. The list is a sample of the results.

The assay is described as follows: Vaccinia orthopox stage-specific inhibition, primary screen, cell-based, single point (AID 1053133). The following applies: Vaccinia-infected cells, mCherry/Venus stage reporter fluorescence, stronger effect = lower value, concentration not given here; activity change (Venus): measured here: Venus reporter, other viral stage.
Consider `Cc1ccc(S(=O)(=O)NCC[C@@H]2CC[C@@H](NC(=O)CCN3CCCCC3)[C@@H](CO)O2)cc1`, for which the activity change (Venus) came out at 12.7% and the activity change (mCherry) was 18.4% (inactive).

For `Cc1ccccc1-c1ccc2c(c1)O[C@@H](CN(C)Cc1ccc(C(=O)O)cc1)[C@@H](C)CN([C@H](C)CO)S2(=O)=O`, the activity change (Venus) was 9.16% and -2.89%; the activity change (mCherry) was 13.4% (inactive) and 11.3% (inactive).

As for `COC(=O)[C@@H]1[C@@H](CO)[C@@H]2Cn3c(ccc(C4=CCCC4)c3=O)[C@@H]2N1Cc1cncnc1`, the activity change (Venus) is 12.2% and the activity change (mCherry) is 12.2% (inactive).

As to `C[C@H](O)C#Cc1ccc([C@@H]2[C@@H](CO)N3CCCCN(C(=O)c4ccc(F)cc4)C[C@H]23)cc1`, the activity change (Venus) is -0.172% and the activity change (mCherry) was 24.9% (inactive).

Regarding `COC(=O)C[C@H]1CC[C@H]2[C@H](COc3ccc(NC(=O)C4CC4)cc3C(=O)N2C)O1`, the activity change (Venus) came to 8.69% and the activity change (mCherry) is 16.9% (inactive).

As for `C[C@@H](NC(=O)C[C@H]1CC[C@H](NS(=O)(=O)c2cccc(F)c2)[C@H](CO)O1)c1ccccc1`, the activity change (Venus) is 2.54% and the activity change (mCherry) was 12.2% (inactive).

On to `COc1ccc(NC(=O)N(C)C[C@@H]2OCCCC[C@H](C)Oc3ccc(NS(=O)(=O)c4cn(C)cn4)cc3C(=O)N([C@@H](C)CO)C[C@@H]2C)cc1`, for which the activity change (Venus) was 6.5% and the activity change (mCherry) was 16% (inactive).

For `CO[C@@H]1CN(C)C(=O)c2ccc(NS(=O)(=O)c3cccc(F)c3)cc2OC[C@H](C)N(C(=O)Cc2cccnc2)C[C@@H]1C`, the activity change (Venus) was -6.63% and the activity change (mCherry) is -1.85% (inactive).

On to `CCCNC(=O)N1[C@H](C#N)[C@@H](c2ccccc2C2=CCCCC2)[C@@H]1CO`, for which the activity change (Venus) stood at 2.66% and the activity change (mCherry) is -4.44% (inactive).

As for `O=C(C[C@H]1CC[C@H](NC(=O)c2ccc(F)cc2)[C@@H](CO)O1)NCCc1ccncc1`, the activity change (Venus) is -8.31% and the activity change (mCherry) was 6.53% (inactive).

For the compound `CC(=O)N(C)C[C@@H]1Oc2cc(C#Cc3ccccc3F)ccc2S(=O)(=O)N([C@@H](C)CO)C[C@@H]1C`, the activity change (Venus) was -24.5% and the activity change (mCherry) was -31.1% (inactive).

With `CCCNC(=O)N[C@H]1C=C[C@@H](CC(=O)NC2CCCCC2)O[C@H]1CO`, the activity change (Venus) is -1.05% and the activity change (mCherry) was -4.3% (inactive).

With `CS(=O)(=O)Nc1ccc2c(c1)[C@H]1C[C@@H](CC(=O)N3CCOCC3)O[C@@H](CO)[C@H]1O2`, the activity change (Venus) came to 11.4% and the activity change (mCherry) is 11% (inactive).

Take `CC(C)NC(=O)N1[C@H](CO)[C@H](c2ccccc2)C12CN(C(=O)Cc1ccccc1)C2`: the activity change (Venus) was found to be 4.09% and the activity change (mCherry) is -7.19% (inactive).

With `COc1ccc2c3c([nH]c2c1)[C@@H](CO)N(C(=O)NC(C)C)CC31CCN(C(=O)c2ccccn2)CC1`, the activity change (Venus) was 4.18% and the activity change (mCherry) was 12.8% (inactive).

As to `O=C(N[C@H]1CC[C@@H](CCn2cc(Cc3ccccc3)nn2)O[C@H]1CO)c1cnccn1`, the activity change (Venus) is -8.51% and the activity change (mCherry) is 6.03% (inactive).

On to `COc1ccc(-c2ccccc2[C@@H]2[C@@H](C#N)N(C(=O)NC3CCCC3)[C@H]2CO)cc1`, for which the activity change (Venus) was -17.8% and the activity change (mCherry) is -22.2% (inactive).

For the compound `C[C@@H]1CN([C@H](C)CO)C(=O)c2cc(NC(=O)Nc3ccc(F)cc3)ccc2O[C@@H](C)CCCCO[C@@H]1CN(C)S(=O)(=O)c1cn(C)cn1`, the activity change (Venus) was determined as 23.4% and the activity change (mCherry) is 41.6% (inactive).

Take `CCN1[C@@H]2Cn3c(ccc(-c4cccc(OC)c4)c3=O)[C@H]1[C@@H](C(=O)N(C)C)[C@@H]2CO`: the activity change (Venus) turned out to be 15.1% and the activity change (mCherry) was 20% (inactive).

With `CO[C@H]1CN(C)C(=O)c2ccc(NC(=O)C3CCOCC3)cc2OC[C@H](C)NC[C@H]1C`, the activity change (Venus) worked out at 1.25% and the activity change (mCherry) is -0.453% (inactive).

Take `CN1c2ccc(C#Cc3cccnc3)cc2[C@H]2[C@H](CCN2S(=O)(=O)c2ccccc2)[C@@H]1CO`: the activity change (Venus) is -9.21% and the activity change (mCherry) was -5.16% (inactive).

`C[C@H](O)C#Cc1cnc2c(c1)C(=O)N([C@@H](C)CO)C[C@@H](C)[C@@H](CN(C)C(=O)Cc1ccccn1)O2`: the activity change (Venus) was 10.7% and the activity change (mCherry) was 17.6% (inactive).

As to `O=C(C[C@H]1CC[C@H](NC(=O)CCN2CCCCC2)[C@@H](CO)O1)Nc1ccccc1`, the activity change (Venus) stood at 15.9% and the activity change (mCherry) was 7.83% (inactive).

Turning to `O=C(NCC[C@H]1CC[C@@H](NS(=O)(=O)c2cccc(Cl)c2)[C@@H](CO)O1)c1cnccn1`, the activity change (Venus) is -5.45% and the activity change (mCherry) is -13.7% (inactive).

`C[C@H](CO)N1C[C@H](C)[C@@H](CN(C)Cc2ccc(Oc3ccccc3)cc2)Oc2cc(-c3ccncc3)ccc2S1(=O)=O`: the activity change (Venus) was found to be 1.19% and the activity change (mCherry) was 4.26% (inactive).

As to `CO[C@@H]1CC[C@H]2CCN(C)C(=O)C[C@@H](c3ccccc3)CN(C)C(=O)c3cc(C#N)ccc3OC[C@@H]1O2`, the activity change (Venus) is -9.45% and the activity change (mCherry) is -7.23% (inactive).

Consider `O=C(C[C@@H]1CC[C@H]2[C@@H](COC[C@H](O)CN2C(=O)Nc2ccccc2)O1)NCc1ccccc1F`, for which the activity change (Venus) came to 9.72% and the activity change (mCherry) is 7.54% (inactive).

Turning to `COc1cccc(S(=O)(=O)N2C[C@@H]3N[C@H](C2)C3c2ccc(-c3cccc(C(=O)N(C)C)c3)cc2)c1` (some centres not stated), the activity change (Venus) was -11.2% and the activity change (mCherry) was -13.4% (inactive).

For the compound `CCCC(=O)N1CC2(CCN(C(=O)C3CC3)CC2)c2c(n(C)c3cc(OC)ccc23)[C@H]1CO`, the activity change (Venus) is -6.7% and the activity change (mCherry) was -2.69% (inactive).

`COCC(=O)Nc1ccc2c(c1)OC[C@@H](C)N(Cc1ccccn1)C[C@H](C)[C@@H](OC)CN(C)C2=O`: the activity change (Venus) amounted to 15.4% and the activity change (mCherry) was 16.4% (inactive).

Take `C/C=C/c1ccc(C2[C@H]3CNC[C@@H]2N3C(=O)Nc2ccc(F)cc2)cc1` (some centres not stated): the activity change (Venus) is 2.48% and -0.546%; the activity change (mCherry) was 0.263% (inactive) and -2.6% (inactive).

For the compound `COc1ccc2c3c([nH]c2c1)[C@H](CO)N(C(=O)CN1CCOCC1)CC31CN(C(C)=O)C1`, the activity change (Venus) was 24.1% and the activity change (mCherry) is 42.6% (inactive).

Take `C[C@@H]1CCCCO[C@@H](CN(C)C(=O)Cc2ccccc2)[C@H](C)CN([C@H](C)CO)C(=O)c2cc(NC(=O)Cc3ccccc3)ccc2O1`: the activity change (Venus) is -23.2% and the activity change (mCherry) was -29.2% (inactive).

Consider `CN(C)C(=O)c1ccc(-c2ccc([C@H]3[C@H](CO)N4C(=O)CN(C(=O)C5CCCC5)C[C@@H]34)cc2)cc1`, for which the activity change (Venus) came to 3.62% and the activity change (mCherry) is 4.76% (inactive).

In the case of `CO[C@H]1CC[C@H]2CCN(C)C(=O)C[C@@H](c3ccccc3)CN(C)C(=O)c3cccc(C#N)c3OC[C@@H]1O2`, the activity change (Venus) is 36.7% and the activity change (mCherry) was 37.9% (inactive).

Consider `COc1ccccc1CNC(=O)C[C@H]1CC[C@@H](NC(=O)CN(C)C)[C@@H](CO)O1`, for which the activity change (Venus) stood at 17.1% and the activity change (mCherry) was 6.13% (inactive).

As for `COCC#Cc1ccc([C@H]2[C@@H](CO)N3C(=O)CN(C(=O)C4CCCC4)C[C@@H]23)cc1`, the activity change (Venus) was determined as 10.7% and the activity change (mCherry) was 14.5% (inactive).

Take `CO[C@@H]1CN(C)C(=O)c2cc(NS(=O)(=O)Cc3ccccc3)ccc2OC[C@H](C)NC[C@H]1C`: the activity change (Venus) was 3.49% and the activity change (mCherry) is -2.28% (inactive).

As to `COc1ccc(NC(=O)N(C)C[C@H]2OCCCC[C@@H](C)Oc3ccc(NS(=O)(=O)c4ccc(F)cc4)cc3C(=O)N([C@H](C)CO)C[C@H]2C)cc1`, the activity change (Venus) is -16.7% and the activity change (mCherry) is -18% (inactive).

For `O=C(C[C@@H]1CC[C@@H]2[C@H](COC[C@@H](O)CN2S(=O)(=O)c2cccc(Cl)c2)O1)N1CCOCC1`, the activity change (Venus) stood at 10.1% and the activity change (mCherry) was 21.4% (inactive).

As for `O=C(C[C@@H]1CC[C@@H]2[C@H](COC[C@@H](O)CN2Cc2ccc(Cl)cc2)O1)NCc1ccccc1Cl`, the activity change (Venus) is -11.5% and the activity change (mCherry) was -7.35% (inactive).

Consider `O=C(C[C@@H]1CC[C@@H]2[C@H](COC[C@H](O)CN2S(=O)(=O)c2ccccc2)O1)N[C@H]1CCN(Cc2ccccc2)C1`, for which the activity change (Venus) was -6.28% and the activity change (mCherry) is -10.6% (inactive).

Turning to `COc1cccc(NC(=O)Nc2ccc3c(c2)C(=O)N(C)C[C@H](OC)[C@@H](C)CN[C@@H](C)CO3)c1`, the activity change (Venus) was 13.8% and the activity change (mCherry) is 1.34% (inactive).

Take `CCC(=O)Nc1ccc2c(c1)OC[C@@H](C)N(Cc1ccccc1OC)C[C@H](C)[C@H](OC)CN(C)C2=O`: the activity change (Venus) was -6.3% and the activity change (mCherry) was -3.87% (inactive).

With `COc1ccccc1-c1ccc([C@H]2[C@@H](CO)N(CC3CC3)C23CN(S(C)(=O)=O)C3)cc1`, the activity change (Venus) was 0.302% and the activity change (mCherry) was -10.8% (inactive).

On to `O=C(Nc1ccccc1F)N1CC(=O)N2[C@H](CO)[C@H](c3ccc(C#CC4CC4)cc3)[C@@H]2C1`, for which the activity change (Venus) is -0.75% and the activity change (mCherry) was -2.67% (inactive).
